Our source for the growth values is PubChem BioAssay (NCI).

Among the test systems are NCI-H23 lung; NCI-H226 lung; NCI-H322M lung; HOP-62 NSCLC; NCI-H460 lung; HOP-92 NSCLC; NCI-H522 lung; A549/ATCC NSCLC; 786-0 renal; COLO 205 colon; DU-145 prostate; K-562 leukemia; MALME-3M melanoma; MDA-MB-231 breast; RXF 393 renal; SF-268 CNS; SF-295 CNS; SF-539 CNS; UACC-257 melanoma; M14 melanoma.
Assay in all cases: NCI-60 one-dose screen, 48 h (100 = growth as untreated, 0 = no growth, -100 = all killed)
Settings in all cases: 10 µM unless noted

Each structure is given as a SMILES string. Compounds without any hit were thinned out: in the full panel of roughly 83,000, 20% have a hit.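 Values shown are percent growth following 48 h exposure of cells in 96-well plates to a single concentration of compound; below 10 was considered active.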 Unmarked numbers belong to inactive results. Calls of active or inactive are those of the source.

Take `COc1ccc2nc3c(n2c1)C(=O)C(=O)c1ccccc1-3`: the growth in the assay with NCI-H23 lung was -42.1% (active); with NCI-H226 lung it was 14.9%; in the assay with NCI-H322M lung, -60.9% (active); in the assay with HOP-62 NSCLC, -72.9% (active); with NCI-H460 lung it was 14.9%; in the assay on HOP-92 NSCLC, 37.4%. Besides, the growth in the assay with NCI-H522 lung was -69.9% (active); with A549/ATCC NSCLC, -24.3% (active); with 786-0 renal, 8.6% (active); with COLO 205 colon, 42.7%; in the assay with DU-145 prostate it was -92.5% (active); in the assay on K-562 leukemia it was -18.2% (active). In addition, the growth with MALME-3M melanoma was -90.1% (active); in the assay with MDA-MB-231 breast, 16.7%; in the assay with RXF 393 renal it was -16.9% (active); in the assay on SF-268 CNS, 2.6% (active); in the assay on SF-295 CNS it was -95.3% (active); with SF-539 CNS, -95.3% (active). Further, the growth in the assay with UACC-257 melanoma was -83.2% (active); in the assay on M14 melanoma it was -82.9% (active).
In the case of `COc1ccc2nc(-c3ccc(OC)c(OC)c3)cc(-c3nnc(SCC(=O)Nc4ccc(/C(C)=N\O)cc4)n3-c3ccccc3)c2c1`, the growth with NCI-H23 lung was 91.5%; in the assay with NCI-H226 lung it was 74.6%; with NCI-H322M lung it was 84.5%; with HOP-62 NSCLC, 87.9%; with NCI-H460 lung, 89.6%; in the assay with HOP-92 NSCLC, 61.6%. Moreover, the growth with NCI-H522 lung is 42%; with A549/ATCC NSCLC, 70.7%; in the assay on 786-0 renal it was 88.5%; in the assay on COLO 205 colon it was 112%; in the assay with DU-145 prostate, 83.1%; with K-562 leukemia, 63.5%. For the same compound, the growth is 110% in the assay on MALME-3M melanoma; 40.2% in the assay with MDA-MB-231 breast; 79.1% in the assay on RXF 393 renal; 78.1% with SF-268 CNS; 92.9% in the assay with SF-295 CNS; 81.3% with SF-539 CNS. The figures for the growth with UACC-257 melanoma and with M14 melanoma were 88% and 92.1%, respectively.
As for `CNc1cccc2c1C(=O)c1cccc(N)c1C2=O`, the growth in the assay with NCI-H23 lung is 76.3%; in the assay with NCI-H226 lung, 82.4%; in the assay with NCI-H322M lung, 75.3%; in the assay with HOP-62 NSCLC, 89.3%; with NCI-H460 lung, 52.4%; in the assay with HOP-92 NSCLC, 20.5%. The growth is 62.3% with NCI-H522 lung; 59.8% in the assay with A549/ATCC NSCLC; 38% with 786-0 renal; 7.33% (active) with COLO 205 colon; 40.1% in the assay with DU-145 prostate; 26.2% in the assay on K-562 leukemia. Besides, the growth in the assay on MALME-3M melanoma is 87.4%; in the assay on MDA-MB-231 breast, 85.9%; with RXF 393 renal it was 60.9%; with SF-268 CNS, 56.1%; in the assay on SF-295 CNS, 88.5%; with SF-539 CNS it was 85.7%. The growth is 80.5% in the assay with UACC-257 melanoma and 11.3% in the assay with M14 melanoma.
As for `CC(=O)c1c(OCC#N)ccc2c(C)cc(=O)oc12`, the growth in the assay on NCI-H23 lung was 109%; with NCI-H226 lung, 112%; with NCI-H322M lung, 113%; with HOP-62 NSCLC it was 94.7%; with NCI-H460 lung, 103%; in the assay with HOP-92 NSCLC, 108%. Moreover, the growth with NCI-H522 lung is 77.3%; in the assay on A549/ATCC NSCLC, 99.9%; with 786-0 renal, 106%; with COLO 205 colon, 104%; in the assay on DU-145 prostate, 114%; in the assay on K-562 leukemia it was 69%. In addition, the growth with MALME-3M melanoma is 116%; in the assay with MDA-MB-231 breast, 104%; with RXF 393 renal it was 106%; in the assay with SF-268 CNS, 110%; with SF-295 CNS, 125%; in the assay with SF-539 CNS, 105%. The growth in the assay on UACC-257 melanoma is 133%; with M14 melanoma, 102%.
Consider `C=C(C)[C@@H]1CC[C@]2(C(=O)O)CC[C@]3(C)[C@H](CC[C@@H]4[C@@]5(C)C[C@@H](CC#Cc6ccccc6C)C(=O)C(C)(C)[C@@H]5CC[C@]43C)[C@@H]12`, for which the growth was 18.2% in the assay on NCI-H23 lung; 23.7% in the assay with NCI-H226 lung; 36.4% in the assay with NCI-H322M lung; 32.5% in the assay with HOP-62 NSCLC; 16% with NCI-H460 lung; 38.1% in the assay on HOP-92 NSCLC. The growth in the assay on NCI-H522 lung was -4.68% (active); with A549/ATCC NSCLC, 26.7%; with 786-0 renal, 34.4%; with COLO 205 colon, -7.56% (active); with DU-145 prostate it was 34.4%; in the assay with K-562 leukemia it was 14%. Besides, the growth with MALME-3M melanoma is 61.1%; in the assay with MDA-MB-231 breast, 48.2%; with RXF 393 renal, 51.8%; in the assay with SF-268 CNS, 48.4%; in the assay with SF-295 CNS, 33.1%; in the assay with SF-539 CNS it was 36%. The growth is 39.9% with UACC-257 melanoma and 40.6% in the assay with M14 melanoma.
Take `CCCCc1n(Cc2ccc3ccccc3c2)c2ccccc2[n+]1Cc1ccc2ccccc2c1`: the growth in the assay with NCI-H23 lung was -83.9% (active); in the assay with NCI-H226 lung it was -72.7% (active); with NCI-H322M lung, -82.3% (active); in the assay on HOP-62 NSCLC, -76.8% (active); in the assay on NCI-H460 lung it was -81.1% (active); in the assay on HOP-92 NSCLC, -70.7% (active). In addition, the growth in the assay with NCI-H522 lung was -77.2% (active); with A549/ATCC NSCLC it was -72.3% (active); in the assay with 786-0 renal, -80.1% (active); with COLO 205 colon it was -66.9% (active); in the assay with DU-145 prostate, -93.1% (active); in the assay on K-562 leukemia, -73.2% (active). The growth with MALME-3M melanoma is -86.2% (active); with MDA-MB-231 breast, -88.2% (active); with RXF 393 renal, -92.6% (active); in the assay on SF-268 CNS it was -80.5% (active); in the assay with SF-295 CNS it was -87.8% (active); with SF-539 CNS it was -94.3% (active). In addition, the growth in the assay on UACC-257 melanoma is -58.1% (active); in the assay with M14 melanoma it was -81.4% (active).
Consider `CN(C)C1=NCCN1`, for which the growth with NCI-H23 lung is 99.3%; in the assay on NCI-H226 lung, 99.4%; in the assay on NCI-H322M lung, 105%; with HOP-62 NSCLC, 107%; in the assay with NCI-H460 lung, 110%; in the assay with HOP-92 NSCLC, 74.8%. Also, the growth was 73.4% in the assay with NCI-H522 lung; 90% in the assay on A549/ATCC NSCLC; 89.6% with 786-0 renal; 111% in the assay with COLO 205 colon; 108% in the assay with DU-145 prostate; 95.6% in the assay with K-562 leukemia. The growth in the assay with MALME-3M melanoma was 97.2%; with MDA-MB-231 breast, 105%; in the assay on RXF 393 renal, 108%; with SF-268 CNS it was 104%; in the assay on SF-295 CNS, 101%; in the assay with SF-539 CNS, 104%. For the same compound, the growth in the assay with UACC-257 melanoma is 103%; in the assay with M14 melanoma, 95.7%.
In the case of `CCOC(=O)NCCc1nc2c([nH]1)c(=O)n(C)c(=O)n2C`, the growth in the assay with NCI-H23 lung was 93.7%; with NCI-H226 lung, 105%; in the assay on NCI-H322M lung, 103%; in the assay on HOP-62 NSCLC it was 115%; with NCI-H460 lung, 106%; with HOP-92 NSCLC, 93.5%. Further, the growth in the assay on NCI-H522 lung is 92.5%; in the assay on A549/ATCC NSCLC it was 104%; in the assay on 786-0 renal, 102%; in the assay with COLO 205 colon, 109%; in the assay on DU-145 prostate, 107%; in the assay on K-562 leukemia, 119%. Moreover, the growth is 99.2% with MALME-3M melanoma; 105% with MDA-MB-231 breast; 113% in the assay with RXF 393 renal; 98.5% in the assay on SF-268 CNS; 103% in the assay with SF-295 CNS; 105% with SF-539 CNS. The growth in the assay with UACC-257 melanoma was 113%; with M14 melanoma it was 88.8%.
